The results in this text go back to PubChem BioAssay (NCATS).

Test [1] can be described thus: MultiTox-Fluor Cytotoxicity Assay - LYMP1-001 - Live Cells (AID 947). Further: potency means the concentration at half of the fitted maximal effect.
The nature of test [2]: Cell Viability - LYMP1-003 - Assay at 40 hr (AID 964). Further: nearly all actives have a fitted effect of over 60% in size. Further: potency means the concentration at half of the fitted maximal effect. Summed up: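 Luminescent ATP signal (CellTiter-Glo) served as the viability read-out after 40 hr compound treatment of human lymphoblastoid LYMP1-003 cells at 37 C. Decreases in ATP were fitted with the Hill equation to give AC50.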
A short description of test [3]: Cell Viability - LYMP2-023 (AID 975). Further: nearly all actives have a fitted effect of over 55% in size. Further: potency means the concentration at half of the fitted maximal effect. In outline: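 Steps: seed 2500 human lymphoblastoid cells per well, incubate 5 hr at 37 C, add compound for 24 hr at 37 C, add CellTiter-Glo, hold 30 min at room temperature, read luminescence. AC50 derived by Hill modelling.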
Test [4] is described as follows: Cell Viability - LYMP2-025 (AID 976). Further: potency means the concentration at half of the fitted maximal effect. Summed up: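 Acute cytotoxicity is scored as a concentration-dependent fall in intracellular ATP, measured by luciferase luminescence, in human lymphoblastoid LYMP2-025 cells exposed to compound for 24 hours at 37 C. AC50 values come from standard Hill fits.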
Test [5] can be described thus: Cell Viability - LYMP2-022 (AID 987). Further: nearly all actives have a fitted effect of over 55% in size. Further: potency means the concentration at half of the fitted maximal effect. Summed up:
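Cells were seeded at 2500 per well, rested 5 hr at 37 C, and treated with titrated compounds for 24 hr at 37 C. Cellular ATP was then quantified by luciferase luminescence, and AC50 values were derived from Hill-modelled concentration-response curves.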

The target of test [6] is Glucocorticoid receptor (Homo sapiens) (UniProt P04150). As to the kind of experiment: qHTS assay for small molecule agonists of glucocorticoid receptor signaling (AID 588532; active means well fitted curve in the direction sought with a large enough effect in the signal ratio, with a control signal flat; the % refers to the signal ratio;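 further: 100% = dexamethasone at 0.1 µM and 0% = DMSO only wells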). To be noted: HeLa MMTV-bla, beta-lactamase ratio, agonist, 18 h; stronger effect = higher value; percent of dexamethasone control, DMSO zero. In outline: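 Stimulation of a glucocorticoid response element-driven beta-lactamase gene was measured in HeLa cells. Responses were scaled between DMSO basal and 0.1 uM dexamethasone, then fitted for half-maximal stimulation.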
In general terms: Quantitative high-throughput screening tests each substance at several concentrations.

For test [7], the target named is Thyroid hormone receptor beta (Homo sapiens) (UniProt P10828). Briefly: qHTS assay for small molecule antagonists of thyroid hormone receptor beta signaling (AID 588547; active means well fitted inhibition curve with a large enough effect in the signal ratio, with a control signal flat, not every such curve was filed as active; the % refers to the signal ratio;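 further: cells stimulated with 0.4 nM T3 agonist during compound exposure; series mostly up to about 77 µM; on the % scale 0 is the no-effect control and ±100 the full control effect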). To be noted: TR-UAS-bla HEK293, beta-lactamase ratio, antagonist mode, 18 h. In outline: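 TR-UAS-bla GripTite HEK293 cells in 2% charcoal/dextran FBS medium were preincubated 4 h at 37 C, given compound (0.59 nM to 92 uM) plus 0.4 nM T3 (final) for 18 h, then CCF4 for 2 h at RT; Hill fit gave IC50.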

The nature of test [8]: Cell Viability - SK-N-SH (AID 435; calls by dose curve;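 further: potency means the concentration at half of the fitted maximal effect; compound exposure lasted 40 h at 37 °C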). To be noted: SK-N-SH neuroblastoma cell viability qHTS. Summed up:
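SK-N-SH human neuroblastoma cells (1500/well) were exposed to compounds in complete medium for 40 h at 37 °C, and intracellular ATP was then measured by CellTiter-Glo luminescence. AC50 was taken from Hill fits, normalized to DMSO and 100 uM tamoxifen.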

Test [9] has as its target Mitogen-activated protein kinase 10 (Mus musculus) (UniProt Q61831). As to the kind of experiment: JNK3 AlphaScreen Assay (AID 530; active means well fitted curve in either direction with a large enough effect, not every such curve was filed as active;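 further: kinase came from lysate of stimulated human HepG2 cells; signal reports phosphorylation of biotinylated GST-cJun 1-79 at Ser73 with 10 µM ATP; series mostly up to about 57 µM; on the % scale 0 is the no-effect control and ±100 the full control effect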). Summed up:
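Phosphorylation of biotinylated GST-cJun(1-79) at Ser73 is measured by AlphaScreen proximity luminescence. Enzyme is JNK3 in HepG2 lysates activated with interleukin-1beta and tumor necrosis factor alpha; ATP is 10 uM final.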
On the technique in general: Bead proximity is the source of the signal in Alpha formats.

The nature of test [10]: MultiTox-Fluor Cytotoxicity Assay - LYMP1-002 - Live Cells (AID 955).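 Further: cells exposed to compound for 16 hours; on the % scale 0 is the no-effect control and ±100 the full control effect.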 In outline: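 Cells were seeded at 2500 per well and incubated 5 hr. Compounds were then added for 16 hr at 37 C, followed by MultiTox-Fluor reagent for 60 min at room temperature and fluorescence reading of viable-cell protease signal.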
The nature of test [11]: Cell Viability - LYMP2-018 (AID 985).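 Further: compound exposure lasted 24 hr at 37 °C; nearly all actives have a fitted effect of over 50% in size.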 Further: potency means the concentration at half of the fitted maximal effect. Summed up: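 Seed 2500 lymphoblastoid cells per well, incubate 5 hr at 37 C, add compound and incubate 24 hr at 37 C, add CellTiter-Glo, wait 30 min at room temperature, then read luminescence.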
Test [12] concerns the target Bile acid receptor (Homo sapiens) (UniProt Q96RI1). Briefly: qHTS assay for small molecule antagonists of farnesoid X receptor signaling (AID 588526; calls by dose curve; further: on the % scale 0 is the no-effect control and ±100 the full control effect). In outline:
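Concentration-response titrations were fitted to the Hill equation for half-maximal inhibition and maximal response, with data normalised to 50 uM chenodeoxycholic acid and DMSO control wells. Cells: FXR-UAS-bla HEK293T, dialyzed FBS.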

Test [13] deals with Glucocorticoid receptor (Homo sapiens) (UniProt P04150). Briefly: qHTS assay for small molecule antagonists of glucocorticoid receptor signaling (AID 588533; active means well fitted inhibition curve with a large enough effect in the signal ratio, with a control signal flat, not every such curve was filed as active; the % refers to the signal ratio). In outline: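 Antagonist-mode qHTS: compound titrations added to GRE-bla HeLa cells, then dexamethasone 2 nM final; 18 h, 37 C. CCF4 FRET fluorescence normalized to dexamethasone and DMSO; IC50 from Hill fit.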
Test [14] is described as follows: qHTS assay for small molecule antagonists of peroxisome proliferator-activated receptor delta signaling (AID 588535).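 Further: cells co-treated with a PPAR-delta agonist as stimulator during compound exposure.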 Conditions: HEK293T PPARd-UAS-bla, beta-lactamase FRET ratio, 18 h; 460 nm channel. Summed up:
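Inhibition of PPAR-delta response element-driven beta-lactamase expression is measured in HEK293T cells exposed to a compound titration series for 18 hrs at 37 C. Half-maximal inhibition comes from Hill equation fitting.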

Test [15] can be described thus: Cell Viability - LYMP2-001 (AID 921).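 Further: series mostly up to about 92 µM; 0% = DMSO only and full inhibition = tetraoctylammonium bromide control wells; nearly all actives have a fitted effect of over 70% in size.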 Summed up: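 Human lymphoblastoid cells (Coriell), 2500 per well, were preincubated 5 hr at 37 C, then exposed to compounds in complete medium for 24 hr at 37 C. Cellular ATP was read by CellTiter-Glo luminescence; AC50 from Hill fits of concentration-response data.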
Test [16] is described as follows: Cell Viability - LYMP2-019 (AID 973). Further: nearly all actives have a fitted effect of over 55% in size. Further: potency means the concentration at half of the fitted maximal effect. Summed up:
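Cytotoxicity is scored as a concentration-dependent drop in cellular ATP after cells (2500/well) receive compound for 24 hr at 37 C. Tetraoctylammonium bromide serves as positive control.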

The nature of test [17]: Cell Viability - LYMP2-007 (AID 979).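 Further: cells exposed to compound for 24 h before reading; nearly all actives have a fitted effect of over 60% in size.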 Further: potency means the concentration at half of the fitted maximal effect. In outline:
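Cells are seeded at 2500 per well and rested 5 hr. Compounds are then added over a concentration series for 24 hr at 37 C. CellTiter-Glo is added for 30 min at room temperature before luminescence reading.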

Test [18] concerns the target Voltage-gated inwardly rectifying potassium channel KCNH2 (Homo sapiens) (UniProt Q12809). Briefly: qHTS Assay for Small Molecule Inhibitors of the Human hERG Channel Activity (AID 588834).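 Further: top concentration of the series differs between compounds; on the % scale 0 is the no-effect control and ±100 the full control effect; lower thallium flux fluorescence means stronger hERG block; nearly all actives have a fitted effect of over 50% in size.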 In outline:
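In hERG-transduced U2OS cells, dye-loaded for 1 hr at room temperature in dark, test compounds incubated 10 min at 37 °C before thallium stimulation. AC50 values derived by Hill modelling of concentration-response.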

Test [19] has as its target Peroxisome proliferator-activated receptor gamma (Homo sapiens) (UniProt P37231). As to the kind of experiment: qHTS assay for small molecule antagonists of peroxisome proliferator-activated receptor gamma signaling (AID 588537; active means well fitted inhibition curve with a large enough effect in the signal ratio, with a control signal flat, not every such curve was filed as active; the % refers to the signal ratio;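 further: reporter cells co-stimulated with 50 nM rosiglitazone agonist during compound treatment; % of control where 0% means no effect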). In outline:
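Compounds are tested as concentration series for inhibition of rosiglitazone-driven (50 nM) reporter expression in GeneBLAzer PPAR-gamma-UAS-bla HEK293 cells. After 16 h at 37 C, CCF4 substrate is added for 2 h at room temperature and blue/green fluorescence is measured.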

Where “and” joins values, the source holds several entries; their conditions need not be identical. Equal entries are not always repeated. Inconclusive results are not listed. Calls of active or inactive are those of the source. Unless noted, the call rests on the fitted dose curve; in most records, active means well fitted curve in the direction sought with a large enough effect; inconclusive means small, poorly fitted or top-dose-only effect, or another doubt; inactive means no such curve, though single readings can be large; an effect the other way counts as inactive or inconclusive. A value given as a limit tells only on which side of the number the result lay.

Chain of Thyroid hormone receptor beta (Homo sapiens) (P10828 whole entry, looked up): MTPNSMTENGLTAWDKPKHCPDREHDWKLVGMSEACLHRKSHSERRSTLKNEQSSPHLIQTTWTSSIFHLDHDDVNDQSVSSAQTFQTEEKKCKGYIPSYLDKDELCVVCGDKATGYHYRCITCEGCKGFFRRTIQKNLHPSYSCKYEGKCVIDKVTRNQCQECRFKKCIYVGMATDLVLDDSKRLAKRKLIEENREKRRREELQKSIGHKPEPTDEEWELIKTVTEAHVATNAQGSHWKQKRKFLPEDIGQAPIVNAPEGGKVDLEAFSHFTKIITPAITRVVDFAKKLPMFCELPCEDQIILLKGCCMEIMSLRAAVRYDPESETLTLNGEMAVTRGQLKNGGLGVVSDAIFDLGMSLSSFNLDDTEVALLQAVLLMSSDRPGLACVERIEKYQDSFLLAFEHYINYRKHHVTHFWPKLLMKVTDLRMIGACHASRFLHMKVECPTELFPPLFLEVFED
Chain of Voltage-gated inwardly rectifying potassium channel KCNH2 (Homo sapiens) (Q12809 whole entry, looked up): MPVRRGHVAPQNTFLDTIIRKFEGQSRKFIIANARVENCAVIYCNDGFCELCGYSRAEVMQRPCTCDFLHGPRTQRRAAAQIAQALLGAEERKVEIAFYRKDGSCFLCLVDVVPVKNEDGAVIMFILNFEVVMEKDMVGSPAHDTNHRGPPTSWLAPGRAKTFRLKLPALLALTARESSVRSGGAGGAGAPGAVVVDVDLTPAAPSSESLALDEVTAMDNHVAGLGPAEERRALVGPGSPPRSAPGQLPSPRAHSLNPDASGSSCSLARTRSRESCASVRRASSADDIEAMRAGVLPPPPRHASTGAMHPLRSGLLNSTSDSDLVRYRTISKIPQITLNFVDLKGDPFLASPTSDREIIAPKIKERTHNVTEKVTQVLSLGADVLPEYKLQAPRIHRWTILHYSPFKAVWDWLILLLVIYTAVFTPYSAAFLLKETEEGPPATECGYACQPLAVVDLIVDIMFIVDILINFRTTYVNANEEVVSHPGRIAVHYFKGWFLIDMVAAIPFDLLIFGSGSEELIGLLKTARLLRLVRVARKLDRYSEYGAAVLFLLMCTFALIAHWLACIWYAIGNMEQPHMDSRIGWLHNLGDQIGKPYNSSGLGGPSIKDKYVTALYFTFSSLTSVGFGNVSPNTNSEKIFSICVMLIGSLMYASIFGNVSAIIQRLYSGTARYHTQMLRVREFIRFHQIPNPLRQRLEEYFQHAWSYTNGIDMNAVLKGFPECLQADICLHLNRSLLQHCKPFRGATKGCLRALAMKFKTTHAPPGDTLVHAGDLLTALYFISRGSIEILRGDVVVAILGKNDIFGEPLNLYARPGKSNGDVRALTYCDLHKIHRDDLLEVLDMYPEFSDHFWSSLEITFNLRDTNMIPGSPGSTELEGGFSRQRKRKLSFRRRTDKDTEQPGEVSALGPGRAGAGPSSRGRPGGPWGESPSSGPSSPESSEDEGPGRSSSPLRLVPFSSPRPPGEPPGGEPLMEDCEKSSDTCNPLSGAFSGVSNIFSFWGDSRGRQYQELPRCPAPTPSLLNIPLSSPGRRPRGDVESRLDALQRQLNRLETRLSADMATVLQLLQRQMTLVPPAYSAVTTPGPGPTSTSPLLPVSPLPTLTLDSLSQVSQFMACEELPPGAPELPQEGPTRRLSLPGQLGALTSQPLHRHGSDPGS
Chain of Bile acid receptor (Homo sapiens) (Q96RI1 whole entry, looked up): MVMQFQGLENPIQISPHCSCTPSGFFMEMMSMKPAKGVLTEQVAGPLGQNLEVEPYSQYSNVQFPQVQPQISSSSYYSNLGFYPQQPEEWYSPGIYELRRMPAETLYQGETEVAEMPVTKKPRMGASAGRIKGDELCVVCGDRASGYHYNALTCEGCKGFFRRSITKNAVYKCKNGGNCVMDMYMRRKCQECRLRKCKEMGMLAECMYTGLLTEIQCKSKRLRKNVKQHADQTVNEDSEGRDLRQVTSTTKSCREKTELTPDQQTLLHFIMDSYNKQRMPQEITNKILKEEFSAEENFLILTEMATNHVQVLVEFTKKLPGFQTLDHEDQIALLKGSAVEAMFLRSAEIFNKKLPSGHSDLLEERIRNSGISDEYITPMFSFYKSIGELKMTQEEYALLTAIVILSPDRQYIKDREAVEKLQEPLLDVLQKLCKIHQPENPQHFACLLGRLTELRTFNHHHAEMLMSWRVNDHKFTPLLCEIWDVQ
Chain of Glucocorticoid receptor (Homo sapiens) (P04150 whole entry, looked up): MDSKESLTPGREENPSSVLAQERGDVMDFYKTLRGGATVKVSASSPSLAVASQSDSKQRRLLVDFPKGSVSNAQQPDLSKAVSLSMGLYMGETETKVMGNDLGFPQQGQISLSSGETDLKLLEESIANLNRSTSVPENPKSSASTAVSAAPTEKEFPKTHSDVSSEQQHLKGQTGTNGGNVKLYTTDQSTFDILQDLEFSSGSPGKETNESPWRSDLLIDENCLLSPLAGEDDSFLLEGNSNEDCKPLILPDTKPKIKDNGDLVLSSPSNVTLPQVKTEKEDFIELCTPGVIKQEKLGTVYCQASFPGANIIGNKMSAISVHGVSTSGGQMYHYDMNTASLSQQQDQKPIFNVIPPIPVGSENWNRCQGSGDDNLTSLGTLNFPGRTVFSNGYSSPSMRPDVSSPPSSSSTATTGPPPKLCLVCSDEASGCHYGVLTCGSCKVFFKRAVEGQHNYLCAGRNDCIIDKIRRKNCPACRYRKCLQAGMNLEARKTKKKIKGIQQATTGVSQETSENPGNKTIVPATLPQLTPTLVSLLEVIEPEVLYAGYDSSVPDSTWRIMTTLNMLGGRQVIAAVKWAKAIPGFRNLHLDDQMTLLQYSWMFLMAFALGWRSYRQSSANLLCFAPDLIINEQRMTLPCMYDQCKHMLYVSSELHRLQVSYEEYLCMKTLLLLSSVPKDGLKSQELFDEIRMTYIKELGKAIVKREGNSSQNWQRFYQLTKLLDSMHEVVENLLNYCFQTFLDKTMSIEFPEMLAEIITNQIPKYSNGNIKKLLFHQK
Chain of Peroxisome proliferator-activated receptor gamma (Homo sapiens) (P37231 whole entry, looked up): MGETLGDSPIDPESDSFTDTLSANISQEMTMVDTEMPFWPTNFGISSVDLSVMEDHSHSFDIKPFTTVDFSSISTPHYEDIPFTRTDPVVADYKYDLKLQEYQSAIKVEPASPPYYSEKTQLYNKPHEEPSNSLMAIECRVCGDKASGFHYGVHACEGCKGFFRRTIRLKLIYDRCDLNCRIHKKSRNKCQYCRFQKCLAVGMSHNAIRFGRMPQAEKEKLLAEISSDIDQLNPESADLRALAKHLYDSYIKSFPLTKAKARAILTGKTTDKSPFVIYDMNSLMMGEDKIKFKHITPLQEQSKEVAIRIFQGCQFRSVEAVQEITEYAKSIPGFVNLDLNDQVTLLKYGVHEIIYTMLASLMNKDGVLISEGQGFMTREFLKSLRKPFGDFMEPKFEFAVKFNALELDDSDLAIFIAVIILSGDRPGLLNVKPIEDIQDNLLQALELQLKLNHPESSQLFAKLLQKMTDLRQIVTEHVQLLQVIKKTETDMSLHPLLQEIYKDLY

As for `Oc1cc2c(cc1O)[C@H]1c3ccc(O)c(O)c3OC[C@@]1(O)C2`, the Potency in test [1] is 50.1 µM (active); in [2], 39.8 µM (active); in test [3], 50.1 µM (active); in [4] it was 50.1 µM (active); in [5], 31.6 µM (active). In addition, the activation in [6] was 0.204% (inactive). In test [7], the activity change % (negative = inhibition) is -14.1% (inactive).
As to `O=C(O)c1ccc([N+](=O)[O-])cc1`, in test [8], the Potency is > 92 µM (inactive). Besides, the Potency entry in test [9], in test [1], in [2], in test [3], in test [4] and in test [11] was “inactive” each time. Further, the Potency entry in test [12] and in test [13] was “inactive” in each case. Further, in [10], the result was inactive. Also, in [6], the activation was 3.87% (inactive) and 0.51% (inactive). The max response in [14] turned out to be 8.52%.
`Nc1cc(C(=O)O)c(O)c(S(=O)(=O)O)c1`: the Potency result in test [15], in [1], in test [2], in [16], in [3] and in [17] was “inactive” in each case. The Potency result in [5], in [13] and in test [18] was “inactive” in each case. The call in test [10] was inactive. Also, the activity change % (negative = inhibition) in test [7] is -10.1% (inactive).
On to `CCCCCCCCOc1ccc(C(=O)O)cc1`, for which the Potency entry in test [15], in [2], in test [16], in [3], in test [4] and in [17] was “inactive” in each case. Moreover, the Potency entry in [12], in test [13] and in [18] was “inactive” each time. Also, the compound was classed as inactive in [10]. Moreover, the activation in test [6] was -4.25% (inactive).
`C/C=C/C=C/C=O`: the Potency result in test [9], in test [19] and in test [18] was “inactive” in each case. For the same compound, in [10], the call was inactive. Further, the Potency in test [16] was 39.8 µM (active); in test [3], 50.1 µM (active); in test [17], 39.8 µM (active). Further, in test [6], the activation was -0.282% (inactive). In addition, the max response in test [14] is 13.6%.
Turning to `Cc1cc(-c2ccc(N=Nc3cc(S(=O)(=O)O)c4ccccc4c3N)c(C)c2)ccc1N=Nc1cc(S(=O)(=O)O)c2ccccc2c1N`, the Potency entry in [1], in test [16] and in test [18] was “inactive” each time. Further, the compound was classed as inactive in test [10]. For the same compound, the max response in test [14] is -39.2%. In addition, the activity change % (negative = inhibition) in [7] is -25.1% (inactive).
Consider `C=C1CC[C@H](O)C/C1=C/C=C1\CCC[C@]2(C)[C@@H]([C@H](C)CCCC(C)C)CC[C@@H]12`, for which the Potency was 47.1 µM (active) in test [8]; 39.8 µM (active) in [2]; 50.1 µM (active) in test [3]; 50.1 µM (active) in test [17]; 39.8 µM (active) in test [11]; 31.6 µM (active) in [5]. Also, the Potency entry in test [9] and in test [18] was “inactive” in each case.
`Nc1ccc(N=Nc2ccccc2)c(N)c1`: the Potency result in test [15], in [2], in [16], in test [4], in test [17] and in test [11] was “inactive” in each case. For the same compound, the Potency entry in test [13] and in test [19] was “inactive” each time. The compound was called inactive in test [10]. Also, the activation in test [6] was -4.54% (inactive).
As for `Brc1cc(Br)c(Oc2cc(Br)c(Br)cc2Br)cc1Br`, the Potency entry in [15], in test [1], in [16], in test [3], in test [4] and in test [5] was “inactive” in each case. Moreover, the call in test [10] was inactive. Moreover, the activity change % (negative = inhibition) in [7] is 17.2% (inactive).
